From PubChem
Lamin A splicing – qHTS Assay for Modulators of Lamin A Splicing; HeLa LMNA splicing GFP/RFP minigene ratio, 48 h; Potency, µM (highest dose often 46.1 µM), for inactives: at the top dose ratio change, negative = inhibition, hits mostly inhibitors; 0.01% of 200,000 active; AID 1487, 2009; active = well fitted inhibition curve with a large enough effect in the signal ratio, with a control signal flat, not every such curve was filed as active; inconclusive = small, poorly fitted or top-dose-only effect, or effect the other way, or a change in a side signal; the % refers to the signal ratio; note: % is set by controls: 0 for no effect and ±100 for the full control effect
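Read-out is the ratio of GFP to DsRed2 object intensity, acquired by 488 nm laser-scanning cytometry on HeLa lamin A-EGFP minigene reporter cells. Compound incubation 48 hrs at 37 °C in Opti-MEM with 2% FBS; DMSO 0.5% final.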
NPSR antagonist – qHTS Assay for Antagonists of the Neuropeptide S Receptor: cAMP Signal Transduction; 1% of 220,000 active; Q6W5P4; Potency, µM (series often up to 38.3 µM), for the others: at the top dose activity change, negative = inhibition, actives largely listed as inhibitors; CHO-NPSR cells, cAMP TR-FRET, antagonist mode; note: % is set by controls: 0 for no effect and ±100 for the full control effect; nearly all actives have a fitted effect of over 50% in size
Target sequence (Q6W5P4 whole entry, looked up): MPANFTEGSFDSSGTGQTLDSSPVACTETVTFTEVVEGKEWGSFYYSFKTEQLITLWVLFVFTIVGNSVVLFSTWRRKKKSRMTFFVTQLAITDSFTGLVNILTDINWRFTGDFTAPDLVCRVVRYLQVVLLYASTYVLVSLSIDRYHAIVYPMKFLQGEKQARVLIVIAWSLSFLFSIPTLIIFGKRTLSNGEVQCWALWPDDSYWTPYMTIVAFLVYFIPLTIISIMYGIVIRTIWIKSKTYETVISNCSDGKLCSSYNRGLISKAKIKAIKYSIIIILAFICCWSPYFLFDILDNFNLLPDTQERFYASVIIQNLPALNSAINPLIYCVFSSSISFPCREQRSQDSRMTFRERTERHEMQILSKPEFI
Epigenetic reg – Quantitative High-Throughput Screen for Regulators of Epigenetic Control; murine LDR cells, GFP reporter derepression, 30 h; Potency, µM (titrated, usually from 53.9 µM), without a hit: top-dose GFP activation, usual class: activators; 0.2% of 280,000 active; note: % of control where 0% means no effect; nearly all actives have a fitted effect of over 60% in size
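Derepression of a silenced CMV-GFP reporter in murine LDR cells is scored by enumerating GFP-positive cells with a laser-scanning microplate cytometer after 30 hours of treatment at 37 C.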
HTT ATP protect – qHTS Multiplex Assay to Identify Dual Action Probes in a Cell Model of Huntington: Cytoprotection (ATP); PC12 HTT-Q103 induced, cytoprotection, ATP luminescence, 40 h; Potency, µM (doses to about 56.4 µM), without a hit: cytoprotection (ATP increase), hits mostly activators; 0.14% of 230,000 active; AID 1471, 2008; note: % of control where 0% means no effect; nearly all actives have a fitted effect of over 45% in size
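PC12 cells with ecdysone-inducible HTT exon 1 Q103-GFP, induced with 100 nM tebufenozide and co-treated with library compounds in a dose series (1536-well, 1500 cells/well). Cytoprotection read as ATP content by ATPlite luminescence.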
HTT aggregate – qHTS Multiplex Assay to Identify Dual Action Probes in a Cell Model of Huntington: Aggregate Formation (GFP) | 1.1% of 220,000 active | Potency, µM (doses to about 46.1 µM), for inactives: at the top dose activity change, negative = inhibition, hits mostly inhibitors | AID 1688, 2009 | PC12 HttQ103-GFP aggregates, Acumen cytometry, 40 h; note: % is set by controls: 0 for no effect and ±100 for the full control effect; nearly all actives have a fitted effect of over 60% in size
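Quantitative HTS on tebufenozide-induced (100 nM) PC12 cells stably expressing polyQ103 Huntingtin exon 1–GFP. Reduction of bright GFP aggregates, detected by laser scanning cytometry after lysis, identified actives across the titration.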
Numbers without * were called inactive; ? = inconclusive; . = no result given; [ ] = dose if it differs, or a comment. Compounds with a hit are over-represented: about 1.5% of the library has one in this group of screens. Unless noted, calls come from the whole dose curve; as a rule, active = well fitted curve in the direction sought with a large enough effect; inconclusive = small, poorly fitted or top-dose-only effect, or another doubt; inactive = no such curve, though single readings can be large; an effect the other way counts as inactive or inconclusive. Potency is the fitted concentration of half-maximal effect.

SMILES | Lamin A splicing | NPSR antagonist | Epigenetic reg | HTT ATP protect | HTT aggregate
CCC(Oc1ccccc1)C(=O)Nc1nnc(C)s1 (configuration not stated) | -4.2% | 5.7%[46.1 µM] | -1.9% | -21.1% | -3.8%
COc1ccccc1C(=O)Nc1nc(-c2ccc(S(=O)(=O)N3CCOCC3)cc2)cs1 | ? | ? | -0.8% | -90.3% | 2.51µM*
COc1cc(/C=C2/C(=O)ON=C2c2ccccc2)ccc1O | ? | ? | 1.1% | -0.1%[10 µM] | -8.1%
CCN(c1ccc(OC)cc1)c1ncnc2nc[nH]c12 | -11.3% | 11.9%[46.1 µM] | 0.6% | -30.2%[10 µM] | 5.62µM*
CCN(C(=O)Cn1c(=O)n(-c2ccccc2)c(=O)c2ccc(C(=O)NCc3ccc4c(c3)OCO4)cc21)c1cccc(C)c1 | . | . | 0.6% | . | .
COc1ccccc1OC(=O)CCN1c2ccccc2Sc2ccccc21 | -12.9% | -17.8% | 4.5% | 19.8%[10 µM] | 3.0%
COc1ccc(S(=O)(=O)N2CCN(c3ccccc3F)CC2)cc1-c1noc(C)n1 | . | . | 1.12µM* | . | .
CN(C)c1ccc(/C=C(\C#N)c2nc3ccccc3c(=O)[nH]2)cc1 | . | . | 6.31µM* | . | .
O=C(Nc1cc(Cl)ccc1O)c1snnc1-c1ccccc1 | 3.6% | ? | 0.8% | -67.0% | 15.8µM*
CCOc1cccc(/C=N/Nc2nc(N3CCCC3)nc(N3CCCC3)n2)c1O | . | -4.8% | 4.9% | -8.6%[10 µM] | 24.8%[9.22 µM]
Oc1ccc(CN2CCc3ccccc3C2)c2cccnc12 | ? | 3.98µM* | 3.55µM* | -91.0% | ?
CCCC(=O)N1CCN(c2ccc(NC(=O)c3ccc([N+](=O)[O-])o3)cc2)CC1 | . | 7.94µM* | ? | -72.9% | 22.4µM*
CCN(CC)c1ccc(Nc2nc(N3CCOCC3)c3ccccc3n2)cc1 | ? | -5.9%[46.1 µM] | 0.3% | -4.0% | 7.94µM*
Cc1nc2c(c(=O)n1CCC1=CCCCC1)c1nc3ccccc3nc1n2/N=C/c1ccco1 | -5.9% | 10µM* | 2.2% | -20.2%[0.074 µM] | -24.0%
COc1ccc(N/N=C(\C#N)C(=N)SCc2ccccc2)cc1 | ? | 13.9% | -0.8% | ? | 7.94µM*
O=C(c1ccco1)N1CCn2cccc2C1c1ccccc1 (configuration not stated) | . | -10.8% | -1.3% | 0.891µM* | -5.4%
CC1Cc2nc(SCC(N)=O)n(Cc3ccccc3)c(=O)c2S1 (configuration not stated) | . | 9.9% | 1.1% | -4.2% | -22.1%[9.22 µM]
CC(=O)Nc1cc(C(C)C)c(O)c(C(C)C)c1 | -1.5% | 14.3%[46.1 µM] | 0.0% | -1.0% | -3.3%
CCOC(=O)c1sc2nc(CC(=O)OC)nc(NCCN3CCOCC3)c2c1C | -14.8% | -13.0%[46.1 µM] | -12.7% | -13.7%[10 µM] | 11.9%
Oc1ccccc1Cn1c(-c2ccccc2O)nc2ccccc21 | ? | -8.0%[46.1 µM] | 0.7% | -6.9% | 25.1µM*
CCSc1nc2c(c(=O)n1Cc1ccccc1)SC(C)C2 (configuration not stated) | ? | ? | 0.0% | 5.1% | 28.2µM*
CC(=O)Oc1c(S(=O)(=O)c2ccccc2)c(C)nn1C(C)(C)C | ? | -7.0%[46.1 µM] | -1.1% | -0.4% | 0.4%
O=C(CSc1nc2ccccc2s1)Nc1nccs1 | 5.0% | -10.9%[46.1 µM] | -1.1% | 3.2% | 20µM*
O=[N+]([O-])c1cc(S(=O)(=O)Nc2cccc(C(F)(F)F)c2)ccc1-n1nnc2ccccc21 | ? | 4.9%[46.1 µM] | 1.0% | -46.0% | 11.2µM*
COC(=O)c1sc(NC(=S)NC(=O)c2ccccc2F)nc1C | . | 12.6µM* | 0.0% | -96.3% | -18.1%
SMILES | Lamin A splicing | NPSR antagonist | Epigenetic reg | HTT ATP protect | HTT aggregate
CCOc1ccc(NC(=O)c2cnn3c2NC(c2ccccc2)=CC3c2cccc(OC)c2OC)cc1 (configuration not stated) | ? | . | 0.0% | . | .
C[n+]1c2n(c3ccccc31)N=C(c1ccccc1)CS2 | 4.7% | -3.4% | 4.4% | -48.7% | 10µM*
Cc1ccc(-c2ccc(C(=O)Nc3cccc(F)c3)o2)c2ccccc12 | ? | -16.9% | ? | . | 22.4µM*
CCOC(=O)Cn1cnc2c(cnn2-c2ccc(Cl)cc2)c1=O | ? | -11.1%[46.1 µM] | -2.6% | -68.0% | 15.8µM*
COc1ccc2ncn(-c3ccccc3)c2c1 | 2.1% | -0.1%[7.67 µM] | -1.0% | 23.2%[10 µM] | 10µM*
O=C(O)c1cc2c([nH]c1=O)CCCC2 | 15.9% | -2.8%[46.1 µM] | 0.0% | 6.0% | -17.9%
CCSc1nc(-c2cccs2)nc2c1c(=O)n(C)c(=O)n2C | . | . | . | -11.2% | .
O=C(CN1CCCCC1)N1CCCc2c1c(=O)oc1ccc(OCc3ccccc3)cc21 | 4.0% | -8.6% | 0.0% | 3.16µM* | ?
O=c1cc(C(F)(F)F)[nH]c2ccc(OC(F)(F)F)cc12 | . | 3.4%[7.67 µM] | -1.4% | -27.5%[10 µM] | -4.7%[9.22 µM]
COc1ccc(-c2cc3nc(C)c(CCC(=O)Nc4ccc(F)cc4F)c(C)n3n2)c(OC)c1 | . | . | -1.1% | . | .
CCN1CCc2c(sc(NC(=O)CSc3ccccc3)c2-c2nc3ccccc3s2)C1 | ? | . | 0.891µM* | . | .
CCCCCn1c(=O)c2c(nc3n2CCN3c2ccc(Br)cc2)n(C)c1=O | ? | . | 0.0% | . | .
COc1cc2nc(=S)n3[nH]c(CCn4nc(C)cc4C)nc3c2cc1OC | -2.2% | -6.2%[46.1 µM] | 5.01µM* | -49.5%[10 µM] | ?
COc1cccc(N2C(=O)CSC23C(=O)N(Cc2ccccc2)c2ccccc23)c1 (configuration not stated) | . | . | -4.1% | . | .
CCOC(=O)c1c(C)[nH]c(CCC(=O)Nc2cc(C)ccc2OC)c1C | -15.2%[46 µM] | . | 9.4% | . | .
CCOc1ccc(-n2c(=O)c3c(C)c(C)sc3n(CC(=O)C(C)(C)C)c2=O)cc1 | . | . | -1.8% | . | .
Cc1ccc(CN2CCSc3ccc(C(=O)Nc4ccc(F)cc4F)cc32)cc1 | . | . | 11.1% | . | .
Cc1nc([N+](=O)[O-])c(Br)n1CC(=O)c1ccc(Cl)cc1 | ? | ? | -4.4% | -148.0% | ?
COc1ccc(-c2cc(-c3cccs3)c(C#N)c(SCC(=O)NCc3ccco3)n2)cc1 | ? | -7.2%[46.1 µM] | 5.2% | -6.0%[10 µM] | ?
O=C(Nc1ccc(N2CCN(C(=O)c3ccccc3)CC2)cc1)c1ccc(Br)o1 | -22.4% | -17.4%[46.1 µM] | 0.0% | 1.5%[0.074 µM] | ?
CC1=C(CC(=O)c2ccc(Cl)cc2)C(=O)c2ccccc2C1=O | ? | -6.8%[46.1 µM] | 6.3% | -152.1% | 3.55µM*
COc1ccc2nc(NC(=O)Nc3ccccc3)sc2c1 | ? | -8.0% | 5.1% | -230.0% | 5.7%
CCCCC(=O)Nc1cccc(OCc2cc(=O)n3ccccc3n2)c1 | -22.3%[46 µM] | . | -4.1% | . | .
